Reference: the supplement of paper PMC11732987, “Enantioselective OTUD7B fragment discovery through chemoproteomics screening and high-throughput optimisation” (Communications Chemistry, 2025)

How the values were obtained:
Assay in all cases: log2 ratio of Biotin-Ahx-Ub-VS probe labelling (fragment/DMSO); higher = less target engagement (more negative = stronger competition), active = hit call of the paper (q ≤ 0.05, log2 ratio ≤ -1)
Conditions in all cases: compound concentration: 200 uM; treatment time: 3 h
[1] = biological target: T1, USP19 (UniProt O94966)
T1 sequence (whole entry): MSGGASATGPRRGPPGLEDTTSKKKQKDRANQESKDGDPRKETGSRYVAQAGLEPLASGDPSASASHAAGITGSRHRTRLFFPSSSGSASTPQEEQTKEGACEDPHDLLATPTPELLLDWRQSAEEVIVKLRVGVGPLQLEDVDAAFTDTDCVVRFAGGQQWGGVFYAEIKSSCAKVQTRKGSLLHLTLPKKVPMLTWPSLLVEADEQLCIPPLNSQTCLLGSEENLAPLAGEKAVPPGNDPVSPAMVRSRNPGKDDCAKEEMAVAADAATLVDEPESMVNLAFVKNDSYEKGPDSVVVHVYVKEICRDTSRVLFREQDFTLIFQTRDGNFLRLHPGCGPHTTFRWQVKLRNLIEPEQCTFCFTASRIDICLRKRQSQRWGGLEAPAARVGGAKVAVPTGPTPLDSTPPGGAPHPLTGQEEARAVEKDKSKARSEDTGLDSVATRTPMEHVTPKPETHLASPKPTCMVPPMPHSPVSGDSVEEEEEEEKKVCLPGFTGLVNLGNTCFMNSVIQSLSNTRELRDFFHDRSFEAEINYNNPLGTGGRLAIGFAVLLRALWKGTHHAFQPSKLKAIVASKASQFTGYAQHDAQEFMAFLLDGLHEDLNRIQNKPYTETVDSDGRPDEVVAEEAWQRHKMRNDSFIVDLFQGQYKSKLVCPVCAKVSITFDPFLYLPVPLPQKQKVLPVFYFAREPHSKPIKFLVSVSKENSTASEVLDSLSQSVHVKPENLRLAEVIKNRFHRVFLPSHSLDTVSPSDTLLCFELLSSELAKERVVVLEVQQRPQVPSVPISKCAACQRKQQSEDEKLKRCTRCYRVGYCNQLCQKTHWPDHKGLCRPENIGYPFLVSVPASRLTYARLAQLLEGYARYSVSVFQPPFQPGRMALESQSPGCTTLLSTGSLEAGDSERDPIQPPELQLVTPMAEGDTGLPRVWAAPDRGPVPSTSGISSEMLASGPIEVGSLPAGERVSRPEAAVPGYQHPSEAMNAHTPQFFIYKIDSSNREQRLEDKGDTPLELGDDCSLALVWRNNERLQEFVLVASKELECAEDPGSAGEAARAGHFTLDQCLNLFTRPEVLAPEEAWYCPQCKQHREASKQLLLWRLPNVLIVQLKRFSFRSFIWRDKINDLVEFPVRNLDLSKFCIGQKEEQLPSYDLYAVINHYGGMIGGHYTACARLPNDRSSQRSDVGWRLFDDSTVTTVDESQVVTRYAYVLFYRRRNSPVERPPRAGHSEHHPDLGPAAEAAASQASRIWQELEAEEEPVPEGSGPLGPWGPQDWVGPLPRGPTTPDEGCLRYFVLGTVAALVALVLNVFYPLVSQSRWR
Procedure, shortened: (§1)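 Average log2 ratios of fragment over vehicle were obtained by unpaired t-test from global-median-normalised Spectronaut label-free quantities. Proteins with ≥2 unique peptides were included. HEK293T lysate (495 µg per sample) was treated in triplicate with fragment at 200 µM or vehicle for 3 h, then with Biotin-Ahx-Ub-VS at 0.5 µM final for 1 h, and labelled DUBs were NeutrAvidin-enriched and run by diaPASEF LC-MS/MS.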

[2] = biological target: USP24 (UniProt Q9UPU5)
Sequence of USP24 (Q9UPU5 whole entry): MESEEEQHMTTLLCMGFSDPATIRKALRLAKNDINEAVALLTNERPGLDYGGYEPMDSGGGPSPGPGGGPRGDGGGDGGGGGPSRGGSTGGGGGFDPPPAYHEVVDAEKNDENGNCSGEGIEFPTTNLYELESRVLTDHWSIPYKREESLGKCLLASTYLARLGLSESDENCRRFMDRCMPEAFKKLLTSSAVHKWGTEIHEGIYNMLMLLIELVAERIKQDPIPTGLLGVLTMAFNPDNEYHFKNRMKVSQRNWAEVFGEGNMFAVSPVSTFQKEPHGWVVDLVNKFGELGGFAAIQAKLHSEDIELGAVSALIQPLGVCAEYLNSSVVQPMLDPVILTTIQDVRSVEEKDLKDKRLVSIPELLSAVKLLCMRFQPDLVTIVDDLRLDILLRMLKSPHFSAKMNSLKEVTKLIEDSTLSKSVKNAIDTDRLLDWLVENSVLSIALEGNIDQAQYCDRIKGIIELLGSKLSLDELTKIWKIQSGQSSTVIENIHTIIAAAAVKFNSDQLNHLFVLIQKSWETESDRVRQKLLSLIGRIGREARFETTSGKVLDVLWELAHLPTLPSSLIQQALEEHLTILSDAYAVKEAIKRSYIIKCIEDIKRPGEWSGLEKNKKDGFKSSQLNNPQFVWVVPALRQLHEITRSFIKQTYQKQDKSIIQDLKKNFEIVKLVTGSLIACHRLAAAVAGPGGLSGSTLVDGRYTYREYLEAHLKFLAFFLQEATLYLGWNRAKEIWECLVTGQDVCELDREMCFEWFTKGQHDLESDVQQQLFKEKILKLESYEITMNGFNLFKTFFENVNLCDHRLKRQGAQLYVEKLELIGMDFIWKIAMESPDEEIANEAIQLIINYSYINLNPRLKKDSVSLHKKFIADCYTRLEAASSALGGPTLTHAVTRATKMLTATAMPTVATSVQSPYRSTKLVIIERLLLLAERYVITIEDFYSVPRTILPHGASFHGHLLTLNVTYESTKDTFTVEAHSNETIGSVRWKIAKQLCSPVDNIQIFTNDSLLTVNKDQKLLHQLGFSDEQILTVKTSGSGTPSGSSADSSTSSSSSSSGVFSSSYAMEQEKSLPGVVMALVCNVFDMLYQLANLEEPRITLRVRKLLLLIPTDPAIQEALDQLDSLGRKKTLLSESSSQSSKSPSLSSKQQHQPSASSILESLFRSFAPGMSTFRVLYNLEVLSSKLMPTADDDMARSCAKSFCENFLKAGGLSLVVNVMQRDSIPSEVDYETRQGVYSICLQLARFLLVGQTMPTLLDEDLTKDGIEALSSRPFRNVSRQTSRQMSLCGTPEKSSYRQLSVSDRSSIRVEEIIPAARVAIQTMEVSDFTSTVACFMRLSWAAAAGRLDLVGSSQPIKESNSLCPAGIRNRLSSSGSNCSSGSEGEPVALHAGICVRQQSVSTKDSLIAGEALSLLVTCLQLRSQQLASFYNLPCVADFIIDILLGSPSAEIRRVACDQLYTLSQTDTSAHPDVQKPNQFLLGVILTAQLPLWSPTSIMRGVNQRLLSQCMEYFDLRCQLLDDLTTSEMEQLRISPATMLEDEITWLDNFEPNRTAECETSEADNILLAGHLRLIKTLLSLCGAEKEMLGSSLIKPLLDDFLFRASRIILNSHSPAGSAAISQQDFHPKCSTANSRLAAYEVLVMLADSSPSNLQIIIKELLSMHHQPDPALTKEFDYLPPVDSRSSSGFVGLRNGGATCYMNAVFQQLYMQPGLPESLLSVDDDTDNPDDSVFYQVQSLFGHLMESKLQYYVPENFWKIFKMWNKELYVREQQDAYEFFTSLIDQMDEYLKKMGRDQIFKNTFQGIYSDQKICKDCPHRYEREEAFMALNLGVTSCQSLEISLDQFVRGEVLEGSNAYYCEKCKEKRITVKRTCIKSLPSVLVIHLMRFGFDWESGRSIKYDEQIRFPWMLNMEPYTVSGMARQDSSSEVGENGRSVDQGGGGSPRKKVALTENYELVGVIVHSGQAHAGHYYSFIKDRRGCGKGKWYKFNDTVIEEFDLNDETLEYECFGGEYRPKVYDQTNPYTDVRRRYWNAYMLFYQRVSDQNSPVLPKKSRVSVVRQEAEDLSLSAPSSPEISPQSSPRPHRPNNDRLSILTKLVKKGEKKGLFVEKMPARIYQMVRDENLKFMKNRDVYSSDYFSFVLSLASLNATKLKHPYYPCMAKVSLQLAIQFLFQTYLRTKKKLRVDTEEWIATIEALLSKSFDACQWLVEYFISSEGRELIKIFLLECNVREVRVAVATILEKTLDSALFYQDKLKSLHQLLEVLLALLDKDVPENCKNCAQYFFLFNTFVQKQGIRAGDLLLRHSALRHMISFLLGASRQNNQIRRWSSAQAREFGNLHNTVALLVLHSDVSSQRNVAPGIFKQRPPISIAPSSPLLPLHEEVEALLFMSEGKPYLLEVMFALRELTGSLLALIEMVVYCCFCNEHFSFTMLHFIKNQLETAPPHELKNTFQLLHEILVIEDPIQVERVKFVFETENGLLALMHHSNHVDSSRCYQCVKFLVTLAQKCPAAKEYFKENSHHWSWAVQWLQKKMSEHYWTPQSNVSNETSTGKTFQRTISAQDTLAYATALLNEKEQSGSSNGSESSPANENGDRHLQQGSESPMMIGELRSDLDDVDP
Procedure, shortened: as §1

[3] = biological target: T2, USP25 (UniProt Q9UHP3)
T2 sequence (whole entry): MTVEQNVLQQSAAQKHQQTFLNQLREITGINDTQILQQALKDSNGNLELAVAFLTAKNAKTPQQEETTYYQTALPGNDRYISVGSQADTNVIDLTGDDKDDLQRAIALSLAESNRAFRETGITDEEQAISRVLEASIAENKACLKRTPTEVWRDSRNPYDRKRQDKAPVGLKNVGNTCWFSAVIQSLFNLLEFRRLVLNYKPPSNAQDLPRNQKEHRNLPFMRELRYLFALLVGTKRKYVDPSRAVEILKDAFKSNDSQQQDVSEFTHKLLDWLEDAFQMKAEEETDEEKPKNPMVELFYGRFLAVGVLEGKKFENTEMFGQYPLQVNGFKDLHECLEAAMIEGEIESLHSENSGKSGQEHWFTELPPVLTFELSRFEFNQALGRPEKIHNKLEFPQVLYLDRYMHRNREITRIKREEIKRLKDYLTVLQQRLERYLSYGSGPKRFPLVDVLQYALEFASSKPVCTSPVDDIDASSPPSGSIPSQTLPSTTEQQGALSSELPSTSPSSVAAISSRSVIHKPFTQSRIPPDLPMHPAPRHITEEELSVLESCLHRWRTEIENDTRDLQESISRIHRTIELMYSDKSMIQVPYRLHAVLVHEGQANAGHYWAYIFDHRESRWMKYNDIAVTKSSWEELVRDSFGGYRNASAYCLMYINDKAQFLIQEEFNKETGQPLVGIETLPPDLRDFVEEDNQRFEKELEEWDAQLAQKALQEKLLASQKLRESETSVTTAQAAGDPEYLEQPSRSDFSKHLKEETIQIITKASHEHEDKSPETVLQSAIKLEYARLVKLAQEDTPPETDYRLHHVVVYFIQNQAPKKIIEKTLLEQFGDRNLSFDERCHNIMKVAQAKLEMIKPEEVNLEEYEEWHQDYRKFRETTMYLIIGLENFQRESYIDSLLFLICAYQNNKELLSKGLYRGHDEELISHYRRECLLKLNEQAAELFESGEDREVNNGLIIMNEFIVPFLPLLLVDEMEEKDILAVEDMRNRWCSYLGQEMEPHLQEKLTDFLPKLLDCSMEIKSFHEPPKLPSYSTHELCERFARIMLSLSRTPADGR
Procedure, shortened: as §1

[4] = biological target: T3, USP28 (UniProt Q96RU2)
T3 sequence (whole entry): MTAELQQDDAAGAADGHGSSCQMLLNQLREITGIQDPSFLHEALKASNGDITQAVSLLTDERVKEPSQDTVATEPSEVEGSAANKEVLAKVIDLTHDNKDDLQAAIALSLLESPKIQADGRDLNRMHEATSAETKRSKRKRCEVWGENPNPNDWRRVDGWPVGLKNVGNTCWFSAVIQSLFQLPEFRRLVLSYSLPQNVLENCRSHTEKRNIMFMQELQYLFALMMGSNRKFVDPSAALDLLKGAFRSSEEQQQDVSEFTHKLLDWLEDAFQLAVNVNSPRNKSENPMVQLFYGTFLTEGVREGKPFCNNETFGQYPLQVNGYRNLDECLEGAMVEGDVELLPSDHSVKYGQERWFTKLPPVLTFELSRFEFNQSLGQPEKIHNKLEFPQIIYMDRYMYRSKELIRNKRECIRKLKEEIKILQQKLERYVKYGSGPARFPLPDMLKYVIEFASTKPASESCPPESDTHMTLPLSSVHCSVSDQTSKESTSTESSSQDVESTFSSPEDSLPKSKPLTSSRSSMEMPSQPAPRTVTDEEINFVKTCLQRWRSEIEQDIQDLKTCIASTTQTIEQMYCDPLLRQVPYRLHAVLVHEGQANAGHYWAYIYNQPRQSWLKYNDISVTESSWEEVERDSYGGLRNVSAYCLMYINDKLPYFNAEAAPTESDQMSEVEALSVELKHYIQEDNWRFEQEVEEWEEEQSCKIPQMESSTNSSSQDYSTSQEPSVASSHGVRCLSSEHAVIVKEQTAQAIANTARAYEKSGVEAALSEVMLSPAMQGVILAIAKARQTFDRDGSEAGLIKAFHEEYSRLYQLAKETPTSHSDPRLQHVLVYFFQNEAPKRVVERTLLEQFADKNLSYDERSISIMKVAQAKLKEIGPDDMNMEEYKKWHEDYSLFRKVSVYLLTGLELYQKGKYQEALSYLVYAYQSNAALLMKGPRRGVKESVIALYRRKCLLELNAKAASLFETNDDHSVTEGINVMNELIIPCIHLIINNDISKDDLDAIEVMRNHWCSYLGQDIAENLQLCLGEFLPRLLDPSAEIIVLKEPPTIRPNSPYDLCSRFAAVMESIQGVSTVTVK
Procedure, shortened: as §1

Measured: log2 ratio of Biotin-Ahx-Ub-VS probe labelling

Cc1cccn2cc(CCNC(=O)CCl)nc12.Cl
inactive: [1] -0.279 | [2] -0.29 | [3] -0.0777 | [4] -0.334
